Sampled rows, rich in hits. Any-hit rate of the full collection: about 0.82%.
PrPC TRFRET = inhibitors of human cell surface prion protein PrPC, primary screen, cell-based, TR-FRET. Major prion protein (Homo sapiens), P04156. TR-FRET read-out. inhibition, % at 13.8 µM. actives 0.43% (n = 370,000). AID 720596, 2013; in the data active = inhibition above about 24%; note: 0% = median of the test wells and 100% = reference compound wells
TcdB GH inh = TcdB glycohydrolase inhibitors, primary screen, biochemical, single point, plate reader. TcdB glycohydrolase enzymatic assay. actives 0.24% (n = 350,000). Toxin B (Clostridioides difficile), P18177. inhibition, % at 9.99 µM; in the data active = inhibition above about 10%
VHR inh abs = VHR1 phosphatase inhibitors, primary screen, biochemical, absorbance, uHTS. Dual specificity protein phosphatase 3 (Homo sapiens), P51452. recombinant VHR phosphatase, pNPP absorbance. inhibition, % at 13.3 µM. actives 0.52% (n = 290,000). AID 1654, 2009; in the data active = inhibition above about 50%
Starred values were filed as active, the others as inactive; . = no result shown.

SMILES	PrPC TRFRET	TcdB GH inh	VHR inh abs
CCN(CC)CCCNC(=O)c1ccc2c(Cl)c3c(nc2c1)CCCC3	-8	1	14
O=[N+]([O-])c1cccc(OCc2cn3cccnc3n2)c1	-32	1	53*
O=C(Nc1ccccc1Cl)c1cc(C2CCCN(C(=O)C3CCCCC3)C2)on1 (configuration not stated)	0	2	.
CCCCCc1c(-c2ccccc2OC)ncn1CCc1ccccc1OC	13	1	.
Cc1ccc(S(=O)(=O)n2ccc(-c3ccc(OCc4c(F)cccc4Cl)cc3)n2)cc1	-2	.	53*
CN1C(=O)C(C)(C)c2cc(S(=O)(=O)N3CCC(C(=O)Nc4ccc(Cl)cc4)CC3)ccc21	-2	0	21
N#Cc1cccc(-c2ccc3c(c2)[C@H]2[C@H](CCN2S(=O)(=O)c2ccccc2F)[C@H](CO)N3)c1	.	1	.
Cn1c(=O)c(C(=O)CSc2ccccc2)c(N)n(Cc2ccccc2)c1=O	9	0	20
Cc1ccccc1NC(=O)CNC(=O)c1ccc(C(F)(F)F)cc1	2	3	6
S=c1[nH]nc(-c2cccnc2)o1	-4	.	-14
O=C(C[C@H]1C[C@@H]2c3cc(NC(=O)NC4CCCCC4)ccc3O[C@@H]2[C@H](CO)O1)NCc1ccccc1	.	1	.
C[C@@H]1CN([C@H](C)CO)C(=O)c2cc(-c3cncnc3)cnc2O[C@H]1CN(C)C(=O)CN1CCOCC1	.	0	.
CC(C)=CCOc1c2occc2cc2ccc(=O)oc12	0	13*	9
CCCC(=O)Nc1ccc2c(c1)C(=O)N(C)C[C@H](OC)[C@@H](C)CN(S(=O)(=O)c1cn(C)cn1)[C@@H](C)CO2	.	1	.
Cc1c(C(=O)c2ccc(F)cc2)c2ccccn2c1CCc1ccccn1	-6	-2	-25
Cc1ccc(S(=O)(=O)Nc2ccccc2-c2ccccc2NS(=O)(=O)c2ccc(C)cc2)cc1	1	.	1
C[C@H](CO)N1C[C@H](C)[C@@H](CN(C)S(=O)(=O)c2cccs2)OCCCC[C@H](C)Oc2ccc(NC(=O)Nc3ccc4c(c3)OCO4)cc2C1=O	.	1	.
CCOc1ccccc1N(C)S(=O)(=O)c1ccc2c(c1)CC(C)N2C(=O)C1CC1 (configuration not stated)	-6	1	50*
COC(=O)c1sccc1NC(=O)Nc1cccc(C(C)=O)c1	5	3	26
CCCc1nnc(NC(=O)CCC(=O)N2CCN(Cc3ccc(C)cc3C)CC2)s1	-1	0	-2
CCN1CCN(c2oc(-c3ccccc3C)nc2S(=O)(=O)c2ccccc2)CC1	0	10*	.
CCNC(=O)C[C@@H]1C=C[C@@H](NC(=O)C2CCC2)[C@@H](CO)O1	.	-2	.
CCOC(=O)N1CCC(N(CCN(C)C)C(=S)Nc2ccc(OCC)cc2)CC1	3	1	54*
COc1ccc(CC(=O)NC2CC2)cc1OC	-3	-2	53*
COc1ccccc1NC(=O)NNC(=O)CCN1CCOCC1	1	1	57*
SMILES	PrPC TRFRET	TcdB GH inh	VHR inh abs
COc1ccc(F)cc1-c1cc(C(=O)Nc2ccc(NC(C)=O)cc2)[nH]n1	11	2	.
O=C(c1ccc(Cn2c(=O)[nH]c3ccccc3c2=O)cc1)N1CCN(c2ccc(Cl)cc2)CC1	-5	.	29
CCC(C(=O)NCCCN1CC(C)CC(C)C1)n1ncn2c(cc3occc32)c1=O (configuration not stated)	-5	2	58*
CCCc1cn(CC[C@H]2CC[C@H](NC(=O)CCN3CCCCC3)[C@@H](CO)O2)nn1	.	-1	.
Cc1ccc(NC(=O)C2C3C=CC4(O3)C2C(=O)N(CCCN2CCCC2)C4C(=O)NC2CCCCC2)cc1Cl (configuration not stated)	3	2	53*
CCCC(=O)NC(c1ccccc1)c1ccc2cccnc2c1O (configuration not stated)	23	0	14
Cc1noc(C)c1NC(=O)N[C@H]1CC[C@H](CC(=O)N2CCN(C)CC2)O[C@@H]1CO	.	0	.
Cc1ccc(S(=O)(=O)N(C)C[C@@H]2OCCCC[C@H](C)Oc3ccc(NC(=O)NC(C)C)cc3C(=O)N([C@@H](C)CO)C[C@@H]2C)cc1	.	1	.
CC(=O)Oc1ccc2nc(/C=C/c3ccccc3)oc(=O)c2c1	-2	12*	18
O=C(NCCC1=CCCCC1)c1c(O)nc2ccccn2c1=O	2	2	38
COc1ccc(CCNC(=O)c2ccc(S(=O)(=O)N(C)c3ccccc3)cc2)cc1OC	3	4	52*
CO[C@H]1CN(C)C(=O)c2cc(NC(=O)Nc3ccccc3F)ccc2OC[C@H](C)NC[C@@H]1C	.	-2	.
CCCc1cn(CC[C@@H]2CC[C@H](NC(=O)C3CCOCC3)[C@H](CO)O2)nn1	.	-3	.
CCCC(=O)N1CCC2(CC1)CN(C(=O)CC1CC1)[C@@H](CO)c1c2c2ccc(OC)cc2n1C	.	1	.
Cc1cc(-c2csc(NC(=O)c3ccc(=O)[nH]c3)n2)c(C)n1Cc1ccco1	0	0	112*
CC(C)(Cc1ccc(O)cc1)NC(=O)SCc1ccccc1	-1	2	51*
CC(=O)N/N=C/c1c(C)[nH]n(-c2ccccc2)c1=O	7	-1	-16
CCN(CC)CCN(Cc1cc2cc3c(cc2[nH]c1=O)OCCO3)C(=S)NCCCN(C)C	7	1	14
O=C(Nc1ccc(N2CCOCC2)c(Cl)c1)c1ccc2c(c1)OCCO2	14	21*	-5
CS(=O)(=O)Nc1ccc2c(c1)[C@@H]1C[C@H](CC(=O)NC3CCCCC3)O[C@@H](CO)[C@@H]1O2	.	-1	.
Cn1c(SCC(=O)Nc2ccc3nc(SCC(=O)NC4CC4)sc3c2)nnc1-c1ccccc1	-2	.	-12
COc1cccc(NCc2cc(=O)oc3cc(-c4ccccc4)c(O)cc23)c1	-16	.	22
Cc1ccccc1COc1ccc2oc(C)c(C(=O)O)c2c1	5	12*	25
O=C(C[C@H]1CC[C@H]2[C@@H](COC[C@H](O)CN2C(=O)Cc2ccccc2)O1)NC1CCC1	.	-1	.
Cc1cccc(NC(=O)NCc2ccc3c(c2)cc(C)n3C)c1	22	-1	24
O=C(COC(=O)c1ccc(O)cc1)Nc1cc(S(=O)(=O)N2CCCCCC2)ccc1Cl	5	0	.
O=C(Nc1ccccc1)Nc1cccc(-c2nnco2)c1	10	-2	53*
COc1ccccc1NS(=O)(=O)c1ccc(-c2cnc(C3CC3)o2)cc1	14	-2	-14
CC1(C)Cc2c(cnn2-c2ccc(F)cc2)C(NC(=O)CCC(F)(F)F)C1 (configuration not stated)	2	1	59*
Cc1cccn2cc(COc3cccc([N+](=O)[O-])c3)nc12	-14	1	25

Bioassay records as filed in PubChem BioAssay.
